Screens: PubChem, National Center for Advancing Translational Sciences (NCATS)
Sfp inh = qHTS Assay for Inhibitors of Bacillus subtilis Sfp phosphopantetheinyl transferase (PPTase) | 4'-phosphopantetheinyl transferase ffp (Bacillus subtilis), Q9F4F7 | Biochemical Sfp PPTase activity, qHTS | Potency, µM, for inactives: largest response in the series, negative = inhibition, hits mostly inhibitors | 310,000 compounds, 3.5% hits | AID 1490, 2009;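 also: the enzyme is Sfp with the accession as filed and its product quenches rhodamine fluorescence; 0% = enzyme reaction without inhibitor and -100% = no enzyme wells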
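With Hepes-Na pH 7.6 buffer containing 10 mM MgCl2, Sfp (15 nM) modified BHQ-2-YbbR (12.5 uM) using rhodamine-CoA (5 uM). Two reads 30 minutes apart at 525/598 nm yielded each well's rate.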
ALDH1A1 block = qHTS Assay for Inhibitors of Aldehyde Dehydrogenase 1 (ALDH1A1); Aldehyde dehydrogenase 1A1 (Homo sapiens), P00352; Purified ALDH1A1, NADH fluorescence, propionaldehyde substrate; Potency, µM (series often up to 75.3 µM), for the others: at the highest dose activity, negative = inhibition, actives largely listed as inhibitors; 220,000 compounds, 7.3% hits; AID 1030, 2008; active = well fitted inhibition curve with a large enough effect, not every such curve was filed as active; inconclusive = small, poorly fitted or top-dose-only effect, or another doubt; inactive = no such curve, though single readings can be large or run the other way;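 also: plate controls were no enzyme wells and a reference inhibitor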
Target sequence (P00352 whole entry, looked up): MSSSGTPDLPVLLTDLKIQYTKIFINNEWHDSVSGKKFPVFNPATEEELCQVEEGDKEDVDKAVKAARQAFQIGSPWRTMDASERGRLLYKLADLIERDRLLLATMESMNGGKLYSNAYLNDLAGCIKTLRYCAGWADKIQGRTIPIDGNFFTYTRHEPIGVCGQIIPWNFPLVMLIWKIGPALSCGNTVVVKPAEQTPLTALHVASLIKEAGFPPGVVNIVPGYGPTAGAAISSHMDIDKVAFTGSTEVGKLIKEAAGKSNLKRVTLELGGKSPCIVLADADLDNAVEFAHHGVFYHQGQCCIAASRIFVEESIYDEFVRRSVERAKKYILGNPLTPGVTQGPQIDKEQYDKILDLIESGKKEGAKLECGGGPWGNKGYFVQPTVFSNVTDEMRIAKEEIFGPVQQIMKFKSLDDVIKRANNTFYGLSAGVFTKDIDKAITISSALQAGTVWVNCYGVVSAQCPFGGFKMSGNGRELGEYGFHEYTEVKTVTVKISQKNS
Gal4-VP16 FLuc = VP16 counterscreen qHTS for inhibitors of ROR gamma transcriptional activity. Drosophila S2 Gal4-VP16 UAS-luciferase, luminescence, 20 h. Potency, µM (titrated, usually from 53.6 µM), without a hit: at the top dose activity, negative = inhibition, usual class: inhibitors. 310,000 compounds, 3.5% hits;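 also: Gal4-VP16 expression switched on by copper sulfate through the metallothionein promoter; nearly all actives have a fitted effect of over 50% in size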
PLK1 PBD block = qHTS for Inhibitors of PLK1-PDB (polo-like kinase 1 - polo-box domain): Primary Screen; Serine/threonine-protein kinase PLK1 (Homo sapiens), P53350; Plk1 PBD binding of FITC phosphopeptide, fluorescence polarization; Potency, µM, for inactives: max response, negative = inhibition, most hits filed as inhibitors; 360,000 compounds, 2.8% hits; AID 720504, 2013; also: series mostly up to about 57 µM; nearly all actives have a fitted effect of over 65% in size
RORgamma inh = qHTS for inhibitors of ROR gamma transcriptional activity; Nuclear receptor ROR-gamma (Mus musculus), P51450; Drosophila S2 Gal4-RORgamma UAS-luciferase reporter, 20 h; Potency, µM (titrated, usually from 53.6 µM), inactives show at the top dose activity change, negative = inhibition, usual class: inhibitors; 310,000 compounds, 5.4% hits; also: nearly all actives have a fitted effect of over 60% in size
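Luminescence from a UAS-regulated Photinus luciferase reporter in stably transfected Drosophila Schneider cells is measured; decreased signal marks ROR gamma inhibition. Fusion expression is induced by 700 uM copper sulfate for 20 hr.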
The depositor's hits bear a star; u = inconclusive; x = no result shown; [ ] = dose if it differs, or a comment. Sampled rows, rich in hits. Any-hit rate of the full collection: about 12%. Unless noted, calls follow the shape of the dose curve; as a rule, active = well fitted curve in the direction sought with a large enough effect; inconclusive = small, poorly fitted or top-dose-only effect, or another doubt; inactive = no such curve, though single readings can be large; an effect the other way counts as inactive or inconclusive. Unless noted, % is scaled to controls: 0 for no effect and ±100 for the full control effect; potency is read from the fitted curve at half-maximal effect.

SMILES | Sfp inh | ALDH1A1 block | Gal4-VP16 FLuc | PLK1 PBD block | RORgamma inh
O=C(CNC(=O)Cc1ccccc1)N=Nc1c(O)n(Cc2ccc3c(c2)OCO3)c2ccccc12 | -17% | 4µM* | -2% | -6% | -17%
S=c1[nH]c2ccccc2n1Cc1ccccc1 | 14µM* | x | 7.1µM* | 8.4µM* | u
CCC(CC)C(=O)N(C)c1c(C)nc2c(OCc3ccc(C#N)cc3)cccn12 | x | x | x | -1% | x
COc1ccc(NS(=O)(=O)c2coc(C(N)=O)c2)cc1Cl | 19% | 0% | -9% | -2% | -27%
CCCC[C@H](NC(=O)[C@H](CO)NC(=O)[C@H](Cc1ccc(O)cc1)NC(=O)[C@H](CO)NC(C)=O)C(=O)N[C@@H](CCC(=O)O)C(=O)N[C@@H](Cc1cnc[nH]1)C(=O)N[C@H](Cc1ccccc1)C(=O)N[C@@H](CCCNC(=N)N)C(=O)N[C@@H](Cc1c[nH]c2ccccc12)C(=O)NCC(=O)N[C@@H](CCCCN)C(=O)N1CCC[C@H]1C(=O)N[C@H](C(N)=O)C(C)C | 13% | x | -5% | x | -15%
CSc1nc(C)cc(OCC(=O)N/N=C/c2ccccc2O)n1 | 14% | -13% | 0.71µM* | -7% | 0.89µM*
Oc1ccc(CN2CCc3ccccc3C2)c2cccnc12 | 9% | -3% | u | -10% | 1µM*
CN1C[C@@H]2[C@@H]3C(=O)N(Cc4ccccc4)C(=O)[C@@H]3[C@](Cc3ccccc3)(C1=O)N2C(=O)c1ccc(Br)cc1 | x | x | x | 1% | x
Cc1ccc2ccc3ccc(C)nc3c2n1 | 2% | x | 0.56µM* | -9% | 0.25µM*
COc1ccc(Cc2nnc(NC(=O)CSc3ccc(C)cc3)s2)cc1OC | -25% | u | u | -14% | 11µM*
COc1ccc(CCNC(=O)c2cc3ccc(Cl)cc3nc2N)cc1 | x | x | x | -7% | x
CC(C)CC(=O)N1CCC(N2CCN(c3ccccc3)CC2)CC1 | -2% | 2% | -14% | 30µM* | -2%
Cc1ccc(NC(=S)Nc2ccc(OC(F)F)c(Cl)c2)cc1Cl | -10% | u | u | -7% | 13µM*
CCC[C@@H]1C[C@@]1(CCC)C(NC(=O)c1ccco1)c1ccc(Cl)cc1 (some centres undefined) | 12% | 0% | 4% | x | -1%
O=C(NNC(=O)c1ccccc1O)c1cccc(Br)c1 | 32% | x | -7% | -12% | 5µM*
O=C(Cc1ccc(Cl)cc1)NNC(=S)NC(=O)c1cccnc1 | -10% | -12% | -9% | -14% | u
CN1CCN(c2ccc(NC(=S)NC(=O)c3cccc4c(Cl)cccc34)cc2)CC1 | 4% | x | -13% | -13% | u
CCCCn1c(SCC(=O)c2ccc(OCC)cc2)nc2cc(S(N)(=O)=O)ccc21 | 1% | 35µM* | -3% | -19% | 6%
O=C(N/N=C/c1ccccn1)C(=O)N1CCCCCC1 | 45µM* | x | -2% | -2% | 2%
Cc1cc(CN(Nc2ccccc2)c2ccccc2)cc(C)n1 | x | x | x | -4% | x
COc1cccc(OCCNC(=O)CSc2ccc(C(F)(F)F)cc2[N+](=O)[O-])c1 | 2% | 32µM* | 3.5µM* | u | 8%
CCC(C)NC(=O)c1c(N)n(/N=C/c2ccccn2)c2nc3ccccc3nc12 (centres undefined) | 10µM* | u | 3% | -5% | 18µM*
O=C(NCc1ccccc1)C1Nc2ccc(OC(F)(F)F)cc2C2C=CCC12 (centres undefined) | x | x | x | -9% | x
CC1CCN(S(=O)(=O)c2ccc3c(c2)C(=NO)c2cc(S(=O)(=O)N4CCC(C)CC4)ccc2-3)CC1 | 20% | -4% | 0.79µM* | -2% | 1.8µM*
CC1(C(=O)Nc2ccc3c(c2)OCCO3)CN(S(C)(=O)=O)CC(=O)N1CCCn1ccnc1 (centres undefined) | x | x | x | -15% | x
O=C(Cc1cccs1)Nc1nc2ccccc2s1 | 11% | 1% | 3% | -6% | 0%
Cc1ccc(Nc2nc(-c3c(C)nc4ncccn34)cs2)cc1 | 50µM* | u | -6% | -16% | u
Cc1cc(C)cc(Oc2ccccc2/C=N\O)c1 | -13% | 7% | 11µM* | -2% | u
